Test results: PubChem BioAssay (EPA / NIEHS)
Records with an inconclusive call do not appear. Active and inactive are the calls of the source. How the source made its calls: active means hit-call score of the fitted dose curve at least 0.9, where 1 is the maximum; inconclusive means response in the unintended direction; inactive means score below 0.9.

Tested on: not listed separately
Test: TOX21_p53_BLA_p5_viability: Viability Assessment in the Tox21 HCT-116 p53 Agonism Beta-lactamase Assay, Phase 5 (AID 2283600)
Outline: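 ATP luminescence (CellTiter-Glo, 30 min, RT) served as the viability read-out, with loss of signal indicating cytotoxicity. Compounds in DMSO were pinned at a 217-fold dilution onto 4000 cells/well and incubated 16 h, 37C.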

| SMILES | outcome |
| --- | --- |
| CCCCC1CCCCC(=O)O1 (configuration not stated) | inactive |
| CCCCCCCCOS(=O)(=O)O | inactive |
| CCCCC(CC)COC(=O)COc1ccc(Cl)cc1C (configuration not stated) | inactive |
| CC(C)OB(OC(C)C)OC(C)C | inactive |
| CC(C)C(=O)OCC=Cc1ccccc1 | inactive |
| O=C(OCc1ccccc1)c1ccccc1O | inactive |
| CC(C)(CO)CO | inactive |
| C=CC(C)CCCC(C)(C)O (configuration not stated) | inactive |
| CNC(=C[N+](=O)[O-])NCCSCc1ccc(CN(C)C)o1 | inactive |
| C=C(C)C(=O)OCCN(C)C | inactive |
| CC(C)Cc1ccccc1 | inactive |
| CCCCCCCCCO | inactive |
| COC(=O)C(C)Oc1ccc(Oc2ncc(C(F)(F)F)cc2Cl)cc1 (configuration not stated) | inactive |
| [Na+] | inactive |
| CC12CCC(C1)C(C)(C)C2O (configuration not stated) | inactive |
| OC[C@@H](O)[C@H](O)[C@@H](O)[C@@H](O)CO | inactive |
| NC(=O)c1cnccn1 | inactive |
| COc1ccc2[nH]cc(CCNC(C)=O)c2c1 | inactive |
| CC1=CC(=O)[C@H]2C[C@@H]1C2(C)C | inactive |

| SMILES | outcome |
| --- | --- |
| O=C(O)c1cc(C(=O)O)c(C(=O)O)cc1C(=O)O | inactive |
| CC(=O)Nc1cc(S(=O)(=O)O)cc2cc(S(=O)(=O)O)c(N=Nc3ccccc3)c(O)c12 | inactive |
| CCC(C)C1CCCCC1=O (configuration not stated) | inactive |
| [Cu+] | inactive |
| CCCCN(CCO)CCO | inactive |
| OCCCO | inactive |
| C=CC(O)CCCCC (configuration not stated) | inactive |
| CCC(C)(C)c1cc(O)c(C(C)(C)CC)cc1O | inactive |
| CCCCOC(=O)C(C)OC(=O)CCC (configuration not stated) | inactive |
| C=C/C(C)=C/C/C=C(\C)CCC=C(C)C | inactive |
| O=[N+]([O-])c1cc(N(CCO)CCO)ccc1NCCO | inactive |
| O=C(O)c1cccc(Cl)n1 | inactive |
| c1ccc(Cc2ccccc2)cc1 | inactive |
| CCOC(=O)CCCCCCCCC(=O)OCC | inactive |
| CCC(C)(CCCC(C)C)OC(C)=O (configuration not stated) | inactive |
| CCCCCCC(O)CCOC(C)=O (configuration not stated) | inactive |
| OC[C@H]1O[C@@H](O[C@H]2[C@H](O)[C@@H](O)[C@H](O)O[C@@H]2CO)[C@H](O)[C@@H](O)[C@H]1O | inactive |
| CC(C)COC(=O)c1ccccc1 | inactive |

Molecular target: Cellular tumor antigen p53 (Homo sapiens) (UniProt P04637)
Sequence (P04637 whole entry, looked up): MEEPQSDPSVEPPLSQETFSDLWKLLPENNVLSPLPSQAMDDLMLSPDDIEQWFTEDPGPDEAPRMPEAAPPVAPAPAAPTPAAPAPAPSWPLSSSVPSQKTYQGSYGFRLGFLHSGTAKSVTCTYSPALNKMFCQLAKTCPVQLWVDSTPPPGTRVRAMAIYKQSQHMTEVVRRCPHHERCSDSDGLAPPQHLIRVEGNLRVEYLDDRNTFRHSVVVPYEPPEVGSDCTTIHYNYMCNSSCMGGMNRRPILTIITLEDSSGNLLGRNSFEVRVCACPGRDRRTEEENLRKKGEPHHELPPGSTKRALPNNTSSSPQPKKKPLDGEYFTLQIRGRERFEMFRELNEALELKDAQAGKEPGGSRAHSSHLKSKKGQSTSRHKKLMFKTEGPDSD
Test: TOX21_p53_BLA_p4_ratio: Tox21 HCT-116 p53 Agonism Beta-lactamase Assay, Ratio, Phase 4 (AID 2283601)
Outline: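 Signal is the blue/green (460nm/530nm) ratio of cleaved versus uncleaved CCF4-AM substrate, read after 2 h substrate loading. Cells were HCT116 carrying the p53-responsive beta-lactamase reporter, dosed 16 h at 37C, 5% CO2; CellTiter-Glo measured in parallel.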

| SMILES | outcome |
| --- | --- |
| CCCCCCCCOS(=O)(=O)O | inactive |
| CC(C)C(=O)OCC=Cc1ccccc1 | inactive |
| O=C(OCc1ccccc1)c1ccccc1O | inactive |
| CC(C)(CO)CO | inactive |
| C=CC(C)CCCC(C)(C)O (configuration not stated) | inactive |
| CNC(=C[N+](=O)[O-])NCCSCc1ccc(CN(C)C)o1 | inactive |
| CC(C)Cc1ccccc1 | inactive |
| [Na+] | inactive |
| CC12CCC(C1)C(C)(C)C2O (configuration not stated) | inactive |
| NC(=O)c1cnccn1 | inactive |
| COc1ccc2[nH]cc(CCNC(C)=O)c2c1 | inactive |
| CC(=O)Nc1cc(S(=O)(=O)O)cc2cc(S(=O)(=O)O)c(N=Nc3ccccc3)c(O)c12 | inactive |
| OCCCO | inactive |
| CCC(C)(C)c1cc(O)c(C(C)(C)CC)cc1O | inactive |
| CCCCOC(=O)C(C)OC(=O)CCC (configuration not stated) | inactive |
| O=[N+]([O-])c1cc(N(CCO)CCO)ccc1NCCO | inactive |
| CCOC(=O)CCCCCCCCC(=O)OCC | inactive |
| CCC(C)(CCCC(C)C)OC(C)=O (configuration not stated) | inactive |
| CCCCCCC(O)CCOC(C)=O (configuration not stated) | inactive |
| CC(C)COC(=O)c1ccccc1 | inactive |
